# Data: PubChem BioAssay
# Several values for one entry are separate records, joined by “and”; a condition that tells them apart may be missing. Equal entries are not always repeated. Records with an inconclusive call do not appear. Some structures have more than one record in an assay (separate samples or runs), and their calls can disagree. Activity calls are given as the source filed them.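 The calls were made as follows, unless noted: active = normalized viability below 100% at a tested concentration; inactive = the rest.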
# What was measured:
# [1] = viability loss in pontine glioma line – cell-based, SU-DIPG-XVII, MIPE5.0, CellTiter-Glo, qHTS, dose response (AID 1347060; cut-off not given, nearly all actives have AC50 up to about 26 µM;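 also: cells exposed to compound for 48 hours before viability readout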); conditions: CellTiter-Glo ATP luminescence
# [2] = viability loss in pontine glioma line – cell-based, SU-DIPG-XIII, MIPE4.0, CellTiter-Glo, qHTS, dose response (AID 1347061; cut-off not given, nearly all actives have AC50 up to about 37 µM;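 also: cells exposed to compound for 48 hours before readout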); conditions: CellTiter-Glo ATP luminescence
# [3] = viability loss in pontine glioma line – cell-based, JHH-DIPG-1, MIPE4.0, CellTiter-Glo, qHTS, dose response (AID 1347062; cut-off not given, nearly all actives have AC50 up to about 27 µM;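 also: cells exposed to compound for two days before readout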); conditions: JHH-DIPG-1 viability, CellTiter-Glo ATP luminescence
# [4] = viability loss in pontine glioma line – cell-based, SU-DIPG-IV, MIPE4.0, CellTiter-Glo, qHTS, dose response (AID 1347063; cut-off not given, nearly all actives have AC50 up to about 30 µM;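 also: compound exposure lasted 48 hours before the viability readout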); conditions: CellTiter-Glo ATP luminescence
# [5] = viability loss in pontine glioma line – cell-based, SU-DIPG-XIII, MIPE5.0, CellTiter-Glo, qHTS, dose response (AID 1347064; cut-off not given, nearly all actives have AC50 up to about 23 µM;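 also: cells exposed to compound for 48 hours before the viability read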); conditions: CellTiter-Glo ATP luminescence
# [6] = viability loss in pontine glioma line – cell-based, SU-DIPG-XXV, MIPE5.0, CellTiter-Glo, qHTS, dose response (AID 1347065; cut-off not given, nearly all actives have AC50 up to about 26 µM;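 also: cells exposed to compound for 48 hours before ATP readout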); conditions: CellTiter-Glo ATP luminescence
# [7] = growth inhibition of DIPG cells – cell-based, MIPE4.0 library, CellTiter-Glo luminescence, qHTS (AID 1347066; cut-off not given, nearly all actives have AC50 up to about 30 µM;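 also: cells exposed to compound for 48 hours before readout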); conditions: SU-DIPG-VI viability, CellTiter-Glo ATP luminescence
# [8] = JHH-DIPG-1 glioma cell viability, MIPE5.0 library, CellTiter-Glo luminescence, qHTS (AID 1347067; cut-off not given, nearly all actives have AC50 up to about 26 µM;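 also: cells exposed to compound for 48 hours before readout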); conditions: JHH-DIPG-1 glioma viability, CellTiter-Glo ATP luminescence
# [9] = viability loss with induced miR-34 in A549 – imaging, A549 dox-inducible miR-34, nuclei and caspase counts, primary screen (AID 1347080;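 active = compounds whose cell count with miR-34 switched on is under 0.7 times the count with it off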); conditions: A549 miR-34 inducible, Hoechst nuclei count, 48 h
# [10] = compounds altering HSF1 focus formation in cells – imaging, Selleck Cancer Library (AID 1347162; in the data active = plate-normalised HSF1 focus index below about 0.46); conditions: human cells, HSF1 nuclear foci imaging, at 10 µM; SSMD: measured here: HSF1 foci SSMD mean; cell count: measured here: cell number; plate-normalised HSF1 focus index: stronger effect = lower value
# [11] = MELAS cybrid and Rieske KO viability enhancers – cell-based, MELAS cybrids, Rieske KO mouse fibroblasts, CellTiter-Glo, primary screen (AID 1508586;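 active = mean z-score across replicates of 1.96 or higher in either the MELAS or the Rieske mutant cell line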;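 also: z relative to plate mean and SD of compound and empty wells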); conditions: low glucose
# [12] = drug combination growth inhibition, ovarian cancer – cell-based, oncology-focused library, rucaparib conditional, profiling panel (AID 1508598); conditions: patient-derived ovarian cancer cells, CellTiter-Glo viability, 144 h, stronger effect = lower value
# [13] = growth inhibition, single agent or in combination, cell-based, chromothripsis tumors, cisplatin or BGB combos (AID 1671449; in the data active = inhibition above about 80%;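 also: cells exposed for 96 hours; 0% = vehicle DMSO and 100% = killing by high DMSO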); conditions: LFS_MB_P medulloblastoma cells
# [14] = growth inhibition, single agent and combos, cell-based, chromothripsis tumors, cisplatin or BGB combos (AID 1671450; in the data active = inhibition above about 80%;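 also: cells exposed to compound for four days; 0% = vehicle DMSO and 100% = cell killing by high DMSO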); conditions: HDN33 neuroblastoma cells, stronger effect = higher value
# [15] = growth inhibition, single agents and combos, ICB984, cell-based, cisplatin or BGB combos, synergistic combos for chromothripsis tumors (AID 1671451; call rule not given here;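 also: cells exposed for 96 hours before readout; 0% = vehicle DMSO and 100% = killing by high DMSO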); conditions: ICB984 medulloblastoma cells, drug combinations, stronger effect = higher value
# [16] = growth inhibition, single agents and combos, HTB85, cell-based, BGB or cisplatin IC20 combos, synergistic combos for chromothripsis tumors (AID 1671453; in the data active = inhibition above about 80%;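 also: cells exposed for 96 hours before readout; 0% = vehicle DMSO and 100% = high DMSO killing control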); conditions: HTB85 osteosarcoma cells, drug combinations, stronger effect = higher value
# [17] = growth inhibition, MDA-MB-436, cell-based, BGB or cisplatin combos, synergistic combos for chromothripsis tumors (AID 1671458; call rule not given here;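 also: cells exposed for 96 hours; 0% = vehicle DMSO and 100% = killing by high DMSO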); conditions: MDA-MB-436 breast carcinoma growth inhibition, drug combinations, stronger effect = higher value
# [18] = BT084 cell growth, single and combined drugs, ICGC_MB145, cisplatin and BGB IC40 combos (AID 1671461; in the data active = inhibition above about 80%;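 also: cells exposed to drugs for 96 hours; 0% = vehicle DMSO and 100% = high DMSO full killing control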); conditions: BT084 medulloblastoma cells, drug combinations, stronger effect = higher value
# [19] = RCMB18 cell growth, single agent and combined, cisplatin and BGB IC40 combos (AID 1671462; in the data active = inhibition above about 80%;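 also: cells exposed to compound for four days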); conditions: RCMB18 medulloblastoma cells, stronger effect = higher value
smiles,measurement,setting,value
C#Cc1cccc(Nc2ncnc3cc(OC)c(OCCCCCCC(=O)NO)cc23)c1,AC50,[1],0.742 µM (active)
same,AC50,[2],0.398 µM (active)
same,AC50,[3],0.148 µM (active)
same,AC50,[4],0.418 µM (active)
same,AC50,[5],0.661 µM (active)
same,AC50,[6],0.417 µM (active)
same,AC50,[7],0.0743 µM (active)
same,AC50,[8],0.833 µM (active)
same,fold change,"[9]; stronger effect = lower value, cell number ratio, induced over uninduced",0.901 (inactive)
same,fold change,[9]; measured here: relative caspase fold change +Dox/-Dox,0.807
same,cell count,"[9]; measured here: total cells with miR-34 induction, stronger effect = lower value",1090
same,cell count,[9]; measured here: total cells without miR-34 induction,1210
same,SSMD,[10],-4.22
same,cell count,[10],7310
same,plate-normalised HSF1 focus index,[10],0.849 (inactive)
same,z-score,"[11]; MELAS cybrid survival, CellTiter-Glo 48 h, stronger effect = higher value",1.07 (inactive)
same,z-score,"[11]; Rieske KO mouse fibroblast survival, CellTiter-Glo 72 h",1.33
same,viability,"[12]; at 0.000305 µM, OCI-C5x cells, with rucaparib 10 µM, 100% = cells with rucaparib alone",114% (inactive)
same,viability,"[12]; at 0.000305 µM, OCI-C5x cells, without rucaparib",114% (inactive)
same,viability,"[12]; at 0.000305 µM, OCI-P5x cells, with rucaparib 20 µM, 100% = cells with rucaparib alone",108% (inactive)
same,viability,"[12]; at 0.000305 µM, OCI-P5x cells, without rucaparib",96.4% (active)
same,viability,"[12]; at 0.00122 µM, OCI-C5x cells, with rucaparib 10 µM, 100% = cells with rucaparib alone",111% (inactive)
same,viability,"[12]; at 0.00122 µM, OCI-C5x cells, without rucaparib",113% (inactive)
same,viability,"[12]; at 0.00122 µM, OCI-P5x cells, with rucaparib 20 µM, 100% = cells with rucaparib alone",104% (inactive)
same,viability,"[12]; at 0.00122 µM, OCI-P5x cells, without rucaparib",98.8% (active)
same,viability,"[12]; at 0.00488 µM, OCI-C5x cells, with rucaparib 10 µM, 100% = cells with rucaparib alone",118% (inactive)
same,viability,"[12]; at 0.00488 µM, OCI-C5x cells, without rucaparib",106% (inactive)
same,viability,"[12]; at 0.00488 µM, OCI-P5x cells, with rucaparib 20 µM, 100% = cells with rucaparib alone",113% (inactive)
same,viability,"[12]; at 0.00488 µM, OCI-P5x cells, without rucaparib",111% (inactive)
same,viability,"[12]; at 0.0195 µM, OCI-C5x cells, with rucaparib 10 µM, 100% = cells with rucaparib alone",112% (inactive)
same,viability,"[12]; at 0.0195 µM, OCI-C5x cells, without rucaparib",112% (inactive)
same,viability,"[12]; at 0.0195 µM, OCI-P5x cells, with rucaparib 20 µM, 100% = cells with rucaparib alone",110% (inactive)
same,viability,"[12]; at 0.0195 µM, OCI-P5x cells, without rucaparib",109% (inactive)
same,viability,"[12]; at 0.0781 µM, OCI-C5x cells, with rucaparib 10 µM, 100% = cells with rucaparib alone",113% (inactive)
same,viability,"[12]; at 0.0781 µM, OCI-C5x cells, without rucaparib",113% (inactive)
same,viability,"[12]; at 0.0781 µM, OCI-P5x cells, with rucaparib 20 µM, 100% = cells with rucaparib alone",107% (inactive)
same,viability,"[12]; at 0.0781 µM, OCI-P5x cells, without rucaparib",108% (inactive)
same,viability,"[12]; at 0.313 µM, OCI-C5x cells, with rucaparib 10 µM, 100% = cells with rucaparib alone",87.3% (active)
same,viability,"[12]; at 0.313 µM, OCI-C5x cells, without rucaparib",85.9% (active)
same,viability,"[12]; at 0.313 µM, OCI-P5x cells, with rucaparib 20 µM, 100% = cells with rucaparib alone",91.1% (active)
same,viability,"[12]; at 0.313 µM, OCI-P5x cells, without rucaparib",98.9% (active)
same,viability,"[12]; at 1.25 µM, OCI-C5x cells, with rucaparib 10 µM, 100% = cells with rucaparib alone",10.5% (active)
same,viability,"[12]; at 1.25 µM, OCI-C5x cells, without rucaparib",39.1% (active)
same,viability,"[12]; at 1.25 µM, OCI-P5x cells, with rucaparib 20 µM, 100% = cells with rucaparib alone",3.13% (active)
same,viability,"[12]; at 1.25 µM, OCI-P5x cells, without rucaparib",21.8% (active)
same,viability,"[12]; at 5 µM, OCI-C5x cells, with rucaparib 10 µM, 100% = cells with rucaparib alone",5.56% (active)
same,viability,"[12]; at 5 µM, OCI-C5x cells, without rucaparib",5.78% (active)
same,viability,"[12]; at 5 µM, OCI-P5x cells, with rucaparib 20 µM, 100% = cells with rucaparib alone",1.22% (active)
same,viability,"[12]; at 5 µM, OCI-P5x cells, without rucaparib",1.21% (active)
same,inhibition,"[13]; at 0.5 µM, stronger effect = higher value",17.8% (inactive) and 78.4% (inactive)
same,inhibition,"[13]; measured here: combination with BGB IC20, at 0.005 µM",-22.9% and -21.6%
same,inhibition,"[13]; measured here: combination with BGB IC40, at 0.005 µM",-38.4% and -30.8%
same,inhibition,"[13]; measured here: combination with BGB IC40, at 0.05 µM",-32.8% and -22.5%
same,inhibition,"[13]; measured here: combination with cisplatin, at 0.5 µM, stronger effect = higher value",83.8% and 104%
same,inhibition,"[13]; measured here: combination with cisplatin, at 5 µM, stronger effect = higher value",112% and 113%
same,inhibition,"[14]; BGB combo, at 5 µM",99.5% and 95.1%
same,inhibition,[14]; at 0.5 µM,-1.62% (inactive) and 3.24% (inactive)
same,inhibition,"[14]; cisplatin combo, at 5 µM",99.9% and 94.2%
same,inhibition,"[14]; measured here: with BGB IC20 combination, at 0.5 µM",-9.96% and -0.599%
same,inhibition,"[14]; measured here: with cisplatin IC20 combination, at 0.5 µM",6.06% and 12.1%
same,inhibition,"[14]; single agent, at 5 µM",99.8% and 96.9%
same,inhibition,"[15]; BGB IC20 combo, at 0.005 µM",68.4% and 23%
same,inhibition,"[15]; BGB IC40 combo, at 0.005 µM",78.3% and 29.4%
same,inhibition,"[15]; BGB IC40 combo, at 0.05 µM",98% and 101%
same,inhibition,[15]; at 0.5 µM,-18.6% (inactive) and -24.1% (inactive)
same,inhibition,"[15]; cisplatin combo, at 0.05 µM",97.9% and 101%
same,inhibition,"[15]; cisplatin combo, at 0.5 µM",-22% and -24.1%
same,inhibition,"[15]; cisplatin combo, at 5 µM",-70.9% and -33.8%
same,inhibition,"[15]; measured here: 5 uM single agent, at 5 µM",-13.9% and -10.2%
same,inhibition,[16]; at 0.5 µM,11.7% (inactive) and 4.4% (inactive)
same,inhibition,"[16]; measured here: with BGB IC20, at 0.5 µM",-2.94% and -22.5%
same,inhibition,"[16]; measured here: with BGB IC20, at 5 µM",99.7% and 73%
same,inhibition,"[16]; measured here: with cisplatin IC20, at 0.5 µM",26% and 9.91%
same,inhibition,"[16]; measured here: with cisplatin IC20, at 5 µM",67.6% and 94.8%
same,inhibition,"[16]; single agent, at 5 µM",99.9% and 74.9%
same,inhibition,[17]; at 0.5 µM,-4.99% (inactive) and -13.2% (inactive)
same,inhibition,"[17]; measured here: BGB combination, at 0.5 µM",-10.9% and -11.9%
same,inhibition,"[17]; measured here: BGB combination, at 5 µM",61.3% and 55.7%
same,inhibition,"[17]; measured here: cisplatin combination, at 0.5 µM",-18.9% and -27.4%
same,inhibition,"[17]; measured here: cisplatin combination, at 5 µM",74.5% and 60.7%
same,inhibition,[18]; at 0.5 µM,82% (active) and 58.2% (inactive)
same,inhibition,"[18]; cisplatin combination, at 0.5 µM",99.1% and 87.2%
same,inhibition,"[18]; cisplatin combination, at 5 µM",103% and 101%
same,inhibition,"[18]; measured here: BGB IC40 combination 0.05 uM, at 0.05 µM",-29.2% and 20%
same,inhibition,"[18]; single agent, at 5 µM",106% and 108%
same,inhibition,[19]; at 0.5 µM,69.7% (inactive) and 45.9% (inactive)
same,inhibition,"[19]; cisplatin combo, at 5 µM",96.3%
same,inhibition,"[19]; measured here: BGB IC40 combination, at 0.05 µM",-10.5% and -3.2%
same,inhibition,"[19]; measured here: combination with cisplatin, at 0.5 µM",82.3% and 57.4%
same,inhibition,"[19]; single agent, at 5 µM",89.6% and 92.4%
